T cruzi growth-1 = T. cruzi intracellular proliferation inhibitors, primary screen, cell-based, beta-gal Tulahuen parasites, NIH3T3 host, luminescence; T. cruzi beta-gal in NIH3T3, GalScreen luminescence, 90 h; inhibition, % at 8.34 µM; 77,000 tested, 5.9% active;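 active means mean inhibition above about 93%, with at least 55% of replicates each passing it, limit read from the data, passing the limit was not always enough; inconclusive means only one of those two conditions holds; inactive means neither condition holds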
C diff HTS = C. difficile growth inhibitors, primary screen, HTS; growth activity, negative = inhibition, % at 16 µg/mL (by protocol); 86,000 tested, 0.25% active; Clostridium difficile clinical isolate growth, OD600, 24 h; hits give low values;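 active means mean growth activity at or below -80% and every replicate also at or below -80%; inconclusive means mean at or below -80% but some replicate above -80%; inactive means mean growth activity above -80%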
Pf Dd2 inh = P. falciparum Dd2 growth inhibitors, primary screen, SYBR Green fluorescence, single dose replicates; 72 h; hits give low values; activity change, % at 10 µM; 94,000 tested, 2.3% active; AID 1159554, 2015; in the data active means activity change below about -80%; inconclusive means no clear call, values can overlap the other calls
T cruzi growth-2 = T. cruzi intracellular proliferation inhibitors, confirmation, cell-based, NIH3T3 host, beta-gal parasite, luminescence, cherry-pick; shares compounds with T cruzi growth-1; T. cruzi beta-gal in NIH3T3, GalScreen luminescence, 90 h; inhibition, % at 8.35 µM; 5,600 tested, 72% active; AID 651739, 2012;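 active means mean replicate inhibition above about 95% and at least 55% of replicates individually reaching it, limit read from the data; inconclusive means only one of the two criteria is met; inactive means neither criterion is met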
T cruzi growth-3 = inhibitors of intracellular T. cruzi replication, confirmation, NIH3T3 host cells, beta-gal parasites, cherry-pick, set 2; shares compounds with T cruzi growth-1; T. cruzi beta-gal in NIH3T3, GalScreen luminescence, 90 h; inhibition, % at 2.09 µM; 5,600 tested, 21% active;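 active means mean inhibition above about 95%, with at least 55% of replicates also reaching it, limit read from the data; inconclusive means meets just one of the two conditions; inactive means meets neither condition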
NIH3T3 tox = cytotoxicity in mouse NIH/3T3 fibroblasts, confirmation, cytotoxicity control for T. cruzi proliferation inhibitor project, cell-based, cherry-pick, single point. shares compounds with T cruzi growth-1. NIH/3T3 viability, CellTiter-Glo ATP luminescence, 90 h. cytotoxicity (signal decrease), % at 8.35 µM. 5,600 tested, 14% active;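 active means mean signal decrease across replicates above about 35% based on untreated-well scatter, with enough replicates individually passing, limit read from the data; inconclusive means no rule stated though some were filed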
3T3 cytotox 2 = NIH/3T3 fibroblast cytotoxicity, confirmation, cytotoxicity control, cell-based, cherry-pick, single point, set 2. inhibition, % at 24.9 µM. NIH/3T3 viability, CellTiter-Glo ATP luminescence, 90 h. AID 651744, 2012. shares compounds with T cruzi growth-1. 5,600 tested, 56% active;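 active means mean loss of cell viability signal at or above a set limit, and enough replicates individually reaching it; inconclusive means meets only the mean limit or only the replicate share; inactive means meets neither condition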
Hits are given with their value; – = inactive; ? = inconclusive; · = not tested or not shown. Only some compounds are listed: those with a hit (about 6.8% of all), similar ones and a draw of the others.

SMILES | T cruzi growth-1 | C diff HTS | Pf Dd2 inh | T cruzi growth-2 | T cruzi growth-3 | NIH3T3 tox | 3T3 cytotox 2
C[C@H](CO)N1C[C@H](C)[C@H](CN(C)Cc2cccc(C(F)(F)F)c2)Oc2ncc(C#Cc3ccccc3)cc2C1=O | 98.9 | · | – | 101.8 | – | – | 30.6
OC[C@H]1Nc2ccc(-c3cccc(F)c3)cc2[C@@H]2[C@H]1CCN2Cc1ccncc1 | 97.4 | – | – | 101.5 | – | – | 89.4
COc1cccc(NC(=O)N(C)C[C@@H]2Oc3ncc(C#Cc4ccncc4)cc3C(=O)N([C@H](C)CO)C[C@@H]2C)c1 | · | – | – | · | · | · | ·
CO[C@H]1CN(C)C(=O)c2cc(NC(=O)NC(C)C)ccc2OC[C@H](C)N(Cc2ccccn2)C[C@H]1C | 106 | · | – | – | – | – | –
CN(C)C(=O)c1ccc(-c2ccc([C@H]3[C@@H](CO)N4CCCCN(Cc5cccnc5)C[C@H]34)cc2)cc1 | ? | – | – | 104 | – | – | –
C[C@@H]1CCCCO[C@H](CN(C)C(=O)Nc2cccc3ccccc23)[C@@H](C)CN([C@H](C)CO)C(=O)c2cc(NC(=O)Nc3ccccc3)ccc2O1 | – | – | – | · | · | · | ·
COc1ccc2c3c(n(C)c2c1)[C@@H](CO)N(C(=O)CC1CC1)CC31CN(C(=O)CC2CC2)C1 | · | – | – | · | · | · | ·
C[C@H](CO)N1C[C@H](C)[C@H](CN(C)Cc2ccccc2)Oc2c(NC(=O)c3ccncc3)cccc2C1=O | – | – | – | · | · | · | ·
C[C@@H]1CCCCO[C@@H](CN(C)Cc2ccc(Cl)c(Cl)c2)[C@@H](C)CN([C@H](C)CO)C(=O)c2cc(NS(=O)(=O)c3cccs3)ccc2O1 | 114.9 | – | – | 96.7 | – | – | 49.5
COc1cccc(NC(=O)N[C@H]2C=C[C@@H](CC(=O)N3CCCCC3)O[C@@H]2CO)c1 | – | – | – | · | · | · | ·
CCCNC(=O)Nc1ccc2c(c1)C(=O)N(C)C[C@@H](OC)[C@@H](C)CN(CCC(F)(F)F)[C@@H](C)CO2 | – | · | · | · | · | · | ·
CCCNC(=O)N1[C@H](CO)[C@@H]2c3ccccc3N(C(=O)CC)C[C@@H]21 | – | – | – | · | · | · | ·
CN1c2ccc(-c3ccc(F)cc3)cc2[C@H]2[C@H](CCN2C(=O)Cc2cccnc2)[C@@H]1CO | 107 | – | – | 110 | 104 | – | –
Cc1ccc(S(=O)(=O)Nc2ccc3c(c2)C(=O)N([C@H](C)CO)C[C@@H](C)[C@@H](CN(C)S(=O)(=O)c2ccccc2)OCCCC[C@@H](C)O3)cc1 | · | – | – | · | · | · | ·
COCc1cn(CC[C@@H]2CC[C@H](NC(=O)Nc3ccc4c(c3)OCO4)[C@H](CO)O2)nn1 | – | – | – | · | · | · | ·
COc1cccc(S(=O)(=O)N2CCC3(CC2)CN(C(=O)Nc2ccc(F)cc2)[C@H](CO)c2[nH]c4cc(OC)ccc4c23)c1 | · | – | – | · | · | · | ·
CN1c2ccc(-c3cccc(C#N)c3)cc2[C@H]2[C@H](CCN2S(=O)(=O)c2ccccc2)[C@H]1CO | 101 | – | – | 108 | – | – | 26
CC(=O)N(C)C[C@H]1Oc2cc(C#Cc3cccc(F)c3)ccc2S(=O)(=O)N([C@H](C)CO)C[C@@H]1C | – | – | – | · | · | · | ·
CO[C@@H]1CC[C@@H]2CCOc3c(C#N)cccc3C(=O)N(C)C[C@@H](C)C(=O)N(C)C[C@H]1O2 | – | · | – | · | · | · | ·
C[C@@H]1CN([C@H](C)CO)C(=O)c2cc(NS(=O)(=O)c3ccc(Cl)cc3)ccc2O[C@@H](C)CCCCO[C@H]1CN(C)S(=O)(=O)c1ccc(F)cc1 | 103 | – | – | 100 | 110 | – | –
C[C@@H]1CN([C@@H](C)CO)C(=O)Cc2cc(NC(=O)Nc3cccc4ccccc34)ccc2O[C@H]1CN(C)C | · | – | – | · | · | · | ·
COc1ccc(NC(=O)Nc2ccc3c(c2)C(=O)N([C@@H](C)CO)C[C@@H](C)[C@@H](CN(C)C(=O)Nc2cccc4ccccc24)OCCCC[C@@H](C)O3)cc1 | ? | – | – | 103.4 | – | – | –
C[C@@H]1CCCCO[C@@H](CN(C)Cc2ccc(Cl)c(Cl)c2)[C@@H](C)CN([C@H](C)CO)C(=O)c2cc(NC(=O)Nc3ccccc3)ccc2O1 | – | – | – | · | · | · | ·
C[C@H](CO)N1C[C@H](C)[C@H](CN(C)Cc2ccc(C(=O)O)cc2)Oc2c(NC(=O)c3nc4ccccc4s3)cccc2C1=O | – | – | – | · | · | · | ·
C[C@@H]1CCCCO[C@H](CN(C)S(=O)(=O)c2ccccc2)[C@@H](C)CN([C@@H](C)CO)C(=O)c2cc(NC(=O)Nc3ccc(C(F)(F)F)cc3)ccc2O1 | 103 | – | -82 | 106 | 109 | 42 | 70
SMILES | T cruzi growth-1 | C diff HTS | Pf Dd2 inh | T cruzi growth-2 | T cruzi growth-3 | NIH3T3 tox | 3T3 cytotox 2
CC(C)NC(=O)N(C)C[C@@H]1Oc2cc(C#CC(C)(C)O)ccc2S(=O)(=O)N([C@@H](C)CO)C[C@H]1C | – | – | – | · | · | · | ·
COc1cccc(NC(=O)N(C)C[C@@H]2Oc3ncc(C#Cc4ccccc4)cc3C(=O)N([C@@H](C)CO)C[C@@H]2C)c1 | ? | – | – | 100 | – | – | –
COc1ccccc1NC(=O)N1CCCCN2[C@H](CO)[C@@H](c3ccc(C#Cc4ccccc4)cc3)[C@H]2C1 | 112 | – | – | 102 | 102 | 119 | 105
COc1ccc(S(=O)(=O)N(C)C[C@H]2Oc3ncc(/C=C/c4ccccc4)cc3C(=O)N([C@@H](C)CO)C[C@H]2C)cc1 | · | – | – | · | · | · | ·
C[C@H]1CCCCO[C@@H](CN(C)C(=O)Nc2ccc(C(F)(F)F)cc2)[C@@H](C)CN([C@@H](C)CO)C(=O)c2cc(NC(=O)Nc3ccc(F)cc3)ccc2O1 | 113.7 | – | – | 107.8 | 106.4 | – | –
O=C(C1CC1)N1CCCCN2[C@@H](CO)[C@@H](c3ccc(C#CC4(O)CCCC4)cc3)[C@@H]2C1 | – | – | – | · | · | · | ·
COCC#Cc1cnc2c(c1)C(=O)N([C@@H](C)CO)C[C@@H](C)[C@@H](CN(C)S(C)(=O)=O)O2 | – | – | – | · | · | · | ·
C[C@H]1CN([C@@H](C)CO)S(=O)(=O)c2ccc(C#CCN(C)C)cc2O[C@@H]1CN(C)C(=O)c1ccccc1F | 99 | – | – | 105 | – | – | –
C[C@@H]1CN([C@H](C)CO)C(=O)c2cccc(NS(=O)(=O)c3ccc(Cl)cc3)c2O[C@@H]1CN(C)C(=O)Nc1ccc2c(c1)OCO2 | – | – | – | · | · | · | ·
Cc1noc(C)c1NC(=O)Nc1cccc2c1O[C@H](CN(C)S(=O)(=O)c1cn(C)cn1)[C@H](C)CN([C@H](C)CO)C2=O | – | · | – | · | · | · | ·
Cc1cc(C(=O)Nc2cccc3c2O[C@H](CN(C)S(=O)(=O)c2cn(C)cn2)[C@@H](C)CN([C@@H](C)CO)C3=O)n(C)n1 | – | · | – | · | · | · | ·
C[C@H](CO)N1C[C@H](C)[C@@H](CN(C)C(=O)c2ccccn2)Oc2cc(C#Cc3ccc(F)cc3)ccc2S1(=O)=O | – | – | – | · | · | · | ·
